{"source": "PubChem BioAssay", "note": "Several values for one entry are separate records, joined by “and”; a condition that tells them apart may be missing. Equal values may be shown once. Unmarked numbers belong to inactive results.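 Rule for the calls: active = compounds whose cell count with miR-34 switched on is under 0.7 times the count with it off; inactive = the rest.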 Peptide text beside a SMILES is read from it. * marks the point of attachment. CH2Cl = ClC*"}
{"experiment": "sensitizers of A549 cells to miR-34 induction, primary screen, imaging, A549 dox-inducible miR-34, nuclei and caspase counts (AID 1347080); note: test concentration not given here", "conditions": "A549 miR-34 inducible, Hoechst nuclei count, 48 h; hits give low values"}
{"smiles": "C=C(C)[C@H]1O[C@H]2CC[C@@]3(C)[C@@](O)(CC[C@H]4[C@@H]5OC(C)(C)[C@H]6C[C@@H]7C(=C)Cc8c(Cl)cc9[nH]c(c5c9c8[C@@]76O)[C@@]43C)[C@]23O[C@@H]3[C@H]1O", "fold change": 1.28}
{"smiles": "N[C@H]1C[C@@H]1c1ccccc1", "fold change": 0.858}
{"smiles": "C[C@]12CCC3c4ccc(OC(=O)N(CCCl)CCCl)cc4CCC3C1CC[C@@H]2O", "note": "(some centres undefined)", "fold change": 1.19}
{"smiles": "CCOC(=O)CN1C(=O)CC(C[C@@H](O)C2C[C@@H](C)C[C@H](C)C2=O)CC1=O", "note": "(some centres undefined)", "fold change": 1.01}
{"smiles": "C[C@@]1(CO)[C@H](O)CC[C@@]2(C)[C@H]1CC[C@H]1C[C@@H]3C[C@@]12CC[C@]3(O)CO", "fold change": 1.03}
{"smiles": "O[C@H]1[C@H]2[C@H](O)CCCN2C[C@H]1O", "fold change": 0.852}
{"smiles": "CCCCCCC(=O)O[C@H]1CC[C@H]2[C@@H]3C[C@@H](O)C4=CC(=O)CC[C@]4(C)[C@H]3CC[C@]12C", "fold change": 0.966}
{"smiles": "CO[C@@H]1C[C@@H](C[C@H]2CC[C@H](C)[C@H]([C@@H](C)C(=O)O)O2)O[C@]2(O[C@](C)([C@H]3CC[C@@](C)([C@@H]4O[C@@H]([C@H]5O[C@@](O)(CO)[C@H](C)C[C@@H]5C)C[C@@H]4C)O3)C[C@H]2C)[C@@H]1C", "fold change": 0.993}
{"smiles": "CC(C)(O)[C@H]1O[C@H]2CC[C@@]3(C)[C@@](O)(CC[C@H]4Cc5c([nH]c6ccccc56)[C@@]43C)C2=CC1=O", "fold change": 1.09}
{"smiles": "CC1(O)C[C@@]23C[C@@H](O)[C@@]4(O)[C@@H](C[C@H](O)C4(C)C)[C@](C)(O)[C@@H]2CCC1[C@H]3O", "note": "(some centres undefined)", "fold change": 0.932}
{"smiles": "CCCCCCC(C)(C)c1cc(OC)c2c(c1)OC(C)(C)[C@@H]1CC=C(C)C[C@@H]21", "fold change": 1.09}
{"smiles": "Clc1ccc(C2CC3CCC2N3)cn1", "note": "(centres undefined)", "fold change": 0.945}
{"smiles": "CCCC[C@H]1C(=O)O[C@H](C)[C@H](NC(=O)c2cccc(NC=O)c2OC)C(=O)O[C@@H](C)[C@@H]1OC(=O)CC(C)C", "fold change": 1.28}
{"smiles": "CCCCC/C=C\\C/C=C\\C/C=C\\C/C=C\\CCCC(=O)NCc1ccc(O)c(OC)c1", "fold change": "0.841 and 1"}
{"smiles": "COC[C@H]([C@@H](O)[C@@H](O)C(=O)NCC[C@@H](C)c1nc(/C=C/C[C@H]2OC3(C[C@H](O)[C@H]2C)OC([C@@H](C[C@@H](O)[C@@H](C)[C@@H](O)[C@@H](C)/C=C(C)/C(C)=C/C=C/C(C)=C\\C#N)OC)[C@@H](OP(=O)(O)O)C3(C)C)co1)N(C)C", "note": "(some centres undefined)", "fold change": 0.801}
{"smiles": "O=C(CCC/C=C\\C[C@@H]1[C@@H](/C=C/[C@@H](O)COc2cccc(C(F)(F)F)c2)[C@H](O)C[C@@H]1O)NC(CO)CO", "fold change": 0.98}
{"smiles": "CC(C)[C@]1(O)[C@@H](OC(=O)c2ccc[nH]2)[C@@]2(O)[C@@]3(C)C[C@]4(O)O[C@@]5([C@H](O)[C@@H](C)CC[C@]35O)[C@@]2(O)C41C", "fold change": 0.925}
{"smiles": "C=C1[C@@H](C)[C@H]2[C@H](Cc3ccccc3)NC(=O)[C@]23OC(=O)/C=C/[C@H](O)CCC[C@@H](C)C/C=C/[C@H]3[C@@H]1O", "fold change": 1.14}
{"smiles": "C[C@H](N)C(=O)N[C@@H](C)C(=O)N[C@@H](Cc1ccccc1)C(=O)CCl", "note": "(H-Ala-Ala-Phe-CH2Cl)", "fold change": 0.806}
